# Source: article PMC11006913
# Legend:
# Assay in all cases: PBM; 200 nM protein, PBS
# Settings in all cases: dsDNA, one strand shown
# [1] = molecular target: HESX1 (Homo sapiens, UniProt Q9UBX0 95-180, R165K)
# [2] = molecular target: HESX1 (Homo sapiens, UniProt Q9UBX0 95-180)
# [3] = molecular target: PROP1 (Homo sapiens, UniProt O75360 56-141)
# [4] = molecular target: HESX1 (Homo sapiens, UniProt Q9UBX0 95-180, R109Q)
# [5] = molecular target: PROP1 (Homo sapiens, UniProt O75360 56-141, R99H)
# Chain of PROP1 (Homo sapiens, UniProt O75360 56-141, R99H) (O75360 56-141 R99H): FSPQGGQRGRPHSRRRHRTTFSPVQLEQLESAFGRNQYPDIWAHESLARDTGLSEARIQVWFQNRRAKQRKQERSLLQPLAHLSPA
# [6] = molecular target: HESX1 (Homo sapiens, UniProt Q9UBX0 95-180, P111T)
# Chain of HESX1 (Homo sapiens, UniProt Q9UBX0 95-180, P111T) (Q9UBX0 95-180 P111T): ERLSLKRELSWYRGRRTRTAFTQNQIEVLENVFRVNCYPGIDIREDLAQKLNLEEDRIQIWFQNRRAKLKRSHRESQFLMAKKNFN
# [7] = molecular target: PROP1 (Homo sapiens, UniProt O75360 56-141, F88S)
# Chain of PROP1 (Homo sapiens, UniProt O75360 56-141, F88S) (O75360 56-141 F88S): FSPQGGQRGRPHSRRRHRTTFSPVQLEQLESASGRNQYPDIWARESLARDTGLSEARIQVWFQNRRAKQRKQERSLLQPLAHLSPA
# [8] = molecular target: HESX1 (Homo sapiens, UniProt Q9UBX0 95-180, F115L)
# Chain of HESX1 (Homo sapiens, UniProt Q9UBX0 95-180, F115L) (Q9UBX0 95-180 F115L): as the sequence (Q9UBX0 95-180 P111T) above, with T17P, F21L counted along it
# [9] = molecular target: MSX2 (Homo sapiens, UniProt P35548 130-214, R199I)
# Chain of MSX2 (P35548 130-214 R199I): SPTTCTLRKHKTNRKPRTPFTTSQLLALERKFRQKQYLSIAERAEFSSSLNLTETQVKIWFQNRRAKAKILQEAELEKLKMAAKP
# [10] = molecular target: ALX3 (Homo sapiens, UniProt O95076 139-225, N203Q)
# Chain of ALX3 (Homo sapiens, UniProt O95076 139-225, N203Q) (O95076 139-225 N203Q): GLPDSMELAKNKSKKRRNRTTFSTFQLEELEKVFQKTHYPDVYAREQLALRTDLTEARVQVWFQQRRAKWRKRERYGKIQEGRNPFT
# [11] = molecular target: ALX3 (Homo sapiens, UniProt O95076 139-225)
# Chain of ALX3 (Homo sapiens, UniProt O95076 139-225) (O95076 139-225): as the sequence (O95076 139-225 N203Q) above, with Q65N counted along it
# [12] = molecular target: ALX3 (Homo sapiens, UniProt O95076 139-225, L168Q)
# Chain of ALX3 (Homo sapiens, UniProt O95076 139-225, L168Q) (O95076 139-225 L168Q): as the sequence (O95076 139-225 N203Q) above, with L30Q, Q65N counted along it
# [13] = molecular target: ALX3 (Homo sapiens, UniProt O95076 139-225, L168V)
# Chain of ALX3 (Homo sapiens, UniProt O95076 139-225, L168V) (O95076 139-225 L168V): as the sequence (O95076 139-225 N203Q) above, with L30V, Q65N counted along it
# [14] = molecular target: ALX3 (Homo sapiens, UniProt O95076 139-225, N203S)
# Chain of ALX3 (Homo sapiens, UniProt O95076 139-225, N203S) (O95076 139-225 N203S): as the sequence (O95076 139-225 N203Q) above, with Q65S counted along it
# [15] = molecular target: ALX1 (Homo sapiens, UniProt Q15699 118-204, L144V)
# Chain of ALX1 (Homo sapiens, UniProt Q15699 118-204, L144V) (Q15699 118-204 L144V): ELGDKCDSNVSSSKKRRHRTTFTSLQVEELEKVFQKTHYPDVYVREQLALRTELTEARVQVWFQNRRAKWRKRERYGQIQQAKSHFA
# [16] = molecular target: ALX1 (Homo sapiens, UniProt Q15699 118-204, L144R)
# Chain of ALX1 (Homo sapiens, UniProt Q15699 118-204, L144R) (Q15699 118-204 L144R): as the sequence (Q15699 118-204 L144V) above, with V27R counted along it
# [17] = molecular target: ALX1 (Homo sapiens, UniProt Q15699 118-204)
# Chain of ALX1 (Homo sapiens, UniProt Q15699 118-204) (Q15699 118-204): as the sequence (Q15699 118-204 L144V) above, with V27L counted along it
# Chain of HESX1 (Homo sapiens, UniProt Q9UBX0 95-180, R165K) (Q9UBX0 95-180 R165K): as the sequence (Q9UBX0 95-180 P111T) above, with T17P, R71K counted along it
# Chain of HESX1 (Homo sapiens, UniProt Q9UBX0 95-180, R109Q) (Q9UBX0 95-180 R109Q): as the sequence (Q9UBX0 95-180 P111T) above, with R15Q, T17P counted along it
# Chain of HESX1 (Homo sapiens, UniProt Q9UBX0 95-180) (Q9UBX0 95-180): as the sequence (Q9UBX0 95-180 P111T) above, with T17P counted along it
# Chain of PROP1 (Homo sapiens, UniProt O75360 56-141) (O75360 56-141): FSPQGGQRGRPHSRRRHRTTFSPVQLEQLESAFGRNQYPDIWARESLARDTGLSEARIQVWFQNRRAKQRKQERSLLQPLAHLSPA
sequence,measurement,setting,value
CGCACGCC,binding signal,[1],"6.51 upbm affinity estimate (log intensity, higher = more binding, comparable within an allelic series)"
same,binding signal,[2],"6.47 upbm affinity estimate (log intensity, higher = more binding, comparable within an allelic series)"
same,binding signal,[3],"6.43 upbm affinity estimate (log intensity, higher = more binding, comparable within an allelic series)"
same,binding signal,[4],"6.54 upbm affinity estimate (log intensity, higher = more binding, comparable within an allelic series)"
same,binding signal,[5],"6.77 upbm affinity estimate (log intensity, higher = more binding, comparable within an allelic series)"
same,binding signal,[6],"6.43 upbm affinity estimate (log intensity, higher = more binding, comparable within an allelic series)"
same,binding signal,[7],"6.63 upbm affinity estimate (log intensity, higher = more binding, comparable within an allelic series)"
same,binding signal,[8],"6.48 upbm affinity estimate (log intensity, higher = more binding, comparable within an allelic series)"
AAGCTGGC,binding signal,[1],"6.31 upbm affinity estimate (log intensity, higher = more binding, comparable within an allelic series)"
same,binding signal,[2],"6.21 upbm affinity estimate (log intensity, higher = more binding, comparable within an allelic series)"
same,binding signal,[4],"6.45 upbm affinity estimate (log intensity, higher = more binding, comparable within an allelic series)"
same,binding signal,[6],"6.39 upbm affinity estimate (log intensity, higher = more binding, comparable within an allelic series)"
same,binding signal,[8],"6.51 upbm affinity estimate (log intensity, higher = more binding, comparable within an allelic series)"
GCAATTAC,binding signal,[1],"11.4 upbm affinity estimate (log intensity, higher = more binding, comparable within an allelic series)"
same,binding signal,[2],"11.5 upbm affinity estimate (log intensity, higher = more binding, comparable within an allelic series)"
same,binding signal,[9],"12.5 upbm affinity estimate (log intensity, higher = more binding, comparable within an allelic series)"
same,binding signal,[4],"8.2 upbm affinity estimate (log intensity, higher = more binding, comparable within an allelic series)"
same,binding signal,[6],"9.93 upbm affinity estimate (log intensity, higher = more binding, comparable within an allelic series)"
same,binding signal,[8],"7.19 upbm affinity estimate (log intensity, higher = more binding, comparable within an allelic series)"
CCGAGACC,binding signal,[1],"6.38 upbm affinity estimate (log intensity, higher = more binding, comparable within an allelic series)"
same,binding signal,[2],"6.35 upbm affinity estimate (log intensity, higher = more binding, comparable within an allelic series)"
same,binding signal,[10],"7.75 upbm affinity estimate (log intensity, higher = more binding, comparable within an allelic series)"
same,binding signal,[11],"7.48 upbm affinity estimate (log intensity, higher = more binding, comparable within an allelic series)"
same,binding signal,[3],"6.57 upbm affinity estimate (log intensity, higher = more binding, comparable within an allelic series)"
same,binding signal,[4],"6.45 upbm affinity estimate (log intensity, higher = more binding, comparable within an allelic series)"
same,binding signal,[5],"6.84 upbm affinity estimate (log intensity, higher = more binding, comparable within an allelic series)"
same,binding signal,[12],"7.73 upbm affinity estimate (log intensity, higher = more binding, comparable within an allelic series)"
same,binding signal,[6],"6.33 upbm affinity estimate (log intensity, higher = more binding, comparable within an allelic series)"
same,binding signal,[13],"7.74 upbm affinity estimate (log intensity, higher = more binding, comparable within an allelic series)"
same,binding signal,[7],"6.43 upbm affinity estimate (log intensity, higher = more binding, comparable within an allelic series)"
same,binding signal,[8],"6.5 upbm affinity estimate (log intensity, higher = more binding, comparable within an allelic series)"
same,binding signal,[14],"7.73 upbm affinity estimate (log intensity, higher = more binding, comparable within an allelic series)"
GCCCCCCA,binding signal,[1],"6.24 upbm affinity estimate (log intensity, higher = more binding, comparable within an allelic series)"
same,binding signal,[2],"6.28 upbm affinity estimate (log intensity, higher = more binding, comparable within an allelic series)"
same,binding signal,[4],"6.41 upbm affinity estimate (log intensity, higher = more binding, comparable within an allelic series)"
same,binding signal,[6],"6.34 upbm affinity estimate (log intensity, higher = more binding, comparable within an allelic series)"
same,binding signal,[8],"6.4 upbm affinity estimate (log intensity, higher = more binding, comparable within an allelic series)"
CGATTATC,binding signal,[1],"8.23 upbm affinity estimate (log intensity, higher = more binding, comparable within an allelic series)"
same,binding signal,[2],"8.64 upbm affinity estimate (log intensity, higher = more binding, comparable within an allelic series)"
same,binding signal,[8],"6.88 upbm affinity estimate (log intensity, higher = more binding, comparable within an allelic series)"
GCCGGTCC,binding signal,[1],"6.49 upbm affinity estimate (log intensity, higher = more binding, comparable within an allelic series)"
same,binding signal,[2],"6.35 upbm affinity estimate (log intensity, higher = more binding, comparable within an allelic series)"
same,binding signal,[4],"6.44 upbm affinity estimate (log intensity, higher = more binding, comparable within an allelic series)"
same,binding signal,[6],"6.43 upbm affinity estimate (log intensity, higher = more binding, comparable within an allelic series)"
same,binding signal,[8],"6.58 upbm affinity estimate (log intensity, higher = more binding, comparable within an allelic series)"
AGGCCCGC,binding signal,[1],"6.43 upbm affinity estimate (log intensity, higher = more binding, comparable within an allelic series)"
same,binding signal,[2],"6.37 upbm affinity estimate (log intensity, higher = more binding, comparable within an allelic series)"
same,binding signal,[4],"6.38 upbm affinity estimate (log intensity, higher = more binding, comparable within an allelic series)"
same,binding signal,[6],"6.39 upbm affinity estimate (log intensity, higher = more binding, comparable within an allelic series)"
same,binding signal,[8],"6.43 upbm affinity estimate (log intensity, higher = more binding, comparable within an allelic series)"
GCCAGCCC,binding signal,[1],"6.58 upbm affinity estimate (log intensity, higher = more binding, comparable within an allelic series)"
same,binding signal,[2],"6.38 upbm affinity estimate (log intensity, higher = more binding, comparable within an allelic series)"
same,binding signal,[15],"6.53 upbm affinity estimate (log intensity, higher = more binding, comparable within an allelic series)"
same,binding signal,[16],"6.62 upbm affinity estimate (log intensity, higher = more binding, comparable within an allelic series)"
same,binding signal,[4],"6.42 upbm affinity estimate (log intensity, higher = more binding, comparable within an allelic series)"
same,binding signal,[6],"6.51 upbm affinity estimate (log intensity, higher = more binding, comparable within an allelic series)"
same,binding signal,[8],"6.51 upbm affinity estimate (log intensity, higher = more binding, comparable within an allelic series)"
same,binding signal,[17],"6.43 upbm affinity estimate (log intensity, higher = more binding, comparable within an allelic series)"
CCGCCCCC,binding signal,[1],"6.46 upbm affinity estimate (log intensity, higher = more binding, comparable within an allelic series)"
same,binding signal,[2],"6.33 upbm affinity estimate (log intensity, higher = more binding, comparable within an allelic series)"
same,binding signal,[4],"6.51 upbm affinity estimate (log intensity, higher = more binding, comparable within an allelic series)"
same,binding signal,[6],"6.43 upbm affinity estimate (log intensity, higher = more binding, comparable within an allelic series)"
same,binding signal,[8],"6.41 upbm affinity estimate (log intensity, higher = more binding, comparable within an allelic series)"
CCAGGACC,binding signal,[1],"6.54 upbm affinity estimate (log intensity, higher = more binding, comparable within an allelic series)"
same,binding signal,[2],"6.39 upbm affinity estimate (log intensity, higher = more binding, comparable within an allelic series)"
same,binding signal,[4],"6.57 upbm affinity estimate (log intensity, higher = more binding, comparable within an allelic series)"
same,binding signal,[6],"6.52 upbm affinity estimate (log intensity, higher = more binding, comparable within an allelic series)"
same,binding signal,[8],"6.51 upbm affinity estimate (log intensity, higher = more binding, comparable within an allelic series)"
TCCCCCCA,binding signal,[1],"6.55 upbm affinity estimate (log intensity, higher = more binding, comparable within an allelic series)"
same,binding signal,[2],"6.5 upbm affinity estimate (log intensity, higher = more binding, comparable within an allelic series)"
same,binding signal,[4],"6.55 upbm affinity estimate (log intensity, higher = more binding, comparable within an allelic series)"
same,binding signal,[6],"6.52 upbm affinity estimate (log intensity, higher = more binding, comparable within an allelic series)"
same,binding signal,[8],"6.55 upbm affinity estimate (log intensity, higher = more binding, comparable within an allelic series)"
CGGGCCCG,binding signal,[1],"6.56 upbm affinity estimate (log intensity, higher = more binding, comparable within an allelic series)"
same,binding signal,[2],"6.74 upbm affinity estimate (log intensity, higher = more binding, comparable within an allelic series)"
same,binding signal,[4],"6.76 upbm affinity estimate (log intensity, higher = more binding, comparable within an allelic series)"
same,binding signal,[6],"6.72 upbm affinity estimate (log intensity, higher = more binding, comparable within an allelic series)"
same,binding signal,[8],"6.55 upbm affinity estimate (log intensity, higher = more binding, comparable within an allelic series)"
CAGCCAGG,binding signal,[1],"6.31 upbm affinity estimate (log intensity, higher = more binding, comparable within an allelic series)"
same,binding signal,[2],"6.36 upbm affinity estimate (log intensity, higher = more binding, comparable within an allelic series)"
same,binding signal,[4],"6.38 upbm affinity estimate (log intensity, higher = more binding, comparable within an allelic series)"
same,binding signal,[6],"6.49 upbm affinity estimate (log intensity, higher = more binding, comparable within an allelic series)"
same,binding signal,[8],"6.49 upbm affinity estimate (log intensity, higher = more binding, comparable within an allelic series)"
